# Data as given in PubChem BioAssay AID588675 (Johns Hopkins Ion Channel Center, 2011).
# Out of some 310,000 compounds screened, about 1,900 (0.61%) were called active.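 How the source made its calls: active means plate-corrected calcium response at least 3 library SD above typical, normal starting fluorescence, not activating the receptor alone; inactive means the rest.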 The sample as a whole holds a higher share of actives than the screen did.
# Target: Mas-related G-protein coupled receptor member X1 (Homo sapiens) (UniProt Q96LB2)
# Sequence (Q96LB2 whole entry, looked up): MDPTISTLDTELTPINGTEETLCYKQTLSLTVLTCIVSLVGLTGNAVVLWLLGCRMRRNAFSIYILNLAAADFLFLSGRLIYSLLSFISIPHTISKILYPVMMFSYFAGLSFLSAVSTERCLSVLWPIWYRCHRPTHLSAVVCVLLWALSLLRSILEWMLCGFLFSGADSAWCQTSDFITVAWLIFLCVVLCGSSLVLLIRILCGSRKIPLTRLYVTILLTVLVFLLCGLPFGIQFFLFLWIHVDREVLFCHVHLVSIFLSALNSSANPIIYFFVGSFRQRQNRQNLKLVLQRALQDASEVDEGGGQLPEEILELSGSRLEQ
# Assay: positive allosteric modulators of MrgX1, primary screen, HEK293 cells, Fluo-4 calcium flux (AID 588675);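 further: compound read alongside a low EC10 to EC30 dose of BAM8-22 agonist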;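 on B-score: peak minus trough fluorescence over baseline measured at the second addition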
# Conditions: MrgX1-HEK293, Fluo-4 calcium flux, FDSS, at 10 µM; stronger effect = higher value
row,Structure (SMILES),B-score
1,Cc1coc2c(O)cc3c(c12)OC1(N2CCCCC2)C(=O)NCCCC31 (configuration not stated),inactive
2,CCOC(=O)c1ccc(N=C2SC(C(=O)NC)CC(=O)N2CCc2ccccc2)cc1 (configuration not stated),inactive
3,Cc1nnc(NCCO)c2ccccc12,inactive
4,COc1cc(OC)nc(N/N=C(\c2ccccc2)c2ccncc2)n1,9.14 (active)
5,O=C(Oc1ccc(C(=S)N2CCOCC2)cc1)c1ccc(F)cc1,12.3 (active)
6,COc1c(C(C)C)oc2cc3oc(=O)ccc3cc12,9.1 (active)
7,Cc1ccc2c(C)c(C(=O)N(C)Cc3ccncn3)oc2c1C,inactive
8,CCCC1OC23CCCCC2C(C#N)(C#N)C1(C#N)C(=N)O3 (configuration not stated),inactive
9,O=C(c1cc(-c2ccc(F)cc2)on1)N1CCN(c2ccc(F)cc2)CC1,inactive
10,O=C(Nc1ccccc1N1CCN(c2ccccc2)CC1)c1cccc(F)c1,inactive
11,CCCC1C(=O)N2C(N(C)C)=Nc3ccc(C)cc3N2C1=O (configuration not stated),inactive
12,CCn1c(C)nc2c1C(=O)c1ccccc1C2=O,6.92 (active)
13,COc1cc(C(=O)NCc2cc3cc(Cl)ccc3n2C)cc(OC)c1OC,inactive
14,CC(=O)N1N=C(c2ccncc2)OC1(Cc1ccccc1)Cc1ccccc1,7.85 (active)
15,C=C(C)c1cccc(C(C)(C)NC(=O)NCCN(CC)CC)c1,inactive
16,COc1cccc(CN(C)CC(O)COC(c2ccccc2)c2ccccc2C)c1 (configuration not stated),inactive
17,Cc1cc(C)c(NC(=O)CN2C(=O)NC(Cc3ccccc3)C2=O)c(C)c1 (configuration not stated),inactive
18,CC(C)=CCC/C(C)=C/C(=O)O,inactive
19,COC(=O)c1c(NC(=O)C2CC(C)=C(C)CC2C(=O)O)sc2c1CCCCC2 (configuration not stated),inactive
20,COc1ccc(C2SCCN2S(=O)(=O)c2ccccc2)cc1OC (configuration not stated),7.25 (active)
21,Cc1cc(NC(=O)CS(=O)(=O)c2cn(C)c3ccccc23)no1,inactive
22,COCCNC(=O)c1ccc2nc(Cc3ccc(OC)c(OC)c3)oc2c1,inactive

row,Structure (SMILES),B-score
1,COc1ccc(-c2cc(C(=O)NC(Cc3c[nH]c4ccccc34)C(=O)O)c(C)o2)cc1OC (configuration not stated),inactive
2,Cc1ccc(NC(=O)C(C)OC(=O)Cc2c[nH]c3ccccc23)cc1S(=O)(=O)N1CCOCC1 (configuration not stated),inactive
3,CCCC(=O)Nc1ncnc2c1ncn2[C@@H]1O[C@@H]2OP(=O)(O)OC[C@H]2[C@H]1OC(=O)CCC,inactive
4,Cc1cccc(NC(=O)C(C)SCc2ccccc2)c1 (configuration not stated),inactive
5,COC(=O)Cn1c(=NC(=O)c2cc(OC)c(OC)c(OC)c2)sc2cc(OC)ccc21,inactive
6,O=C(Nc1ccc(F)cc1)c1cc2c(s1)CCCC2,inactive
7,COc1ccc(OC)c(C(=O)c2ccc(Cl)cc2)c1,inactive
8,COc1cc(/C=C(\C#N)c2nc3ccccc3[nH]2)ccc1O,inactive
9,Cc1nonc1C1CCCN1Cc1nc(-c2ccc(F)cc2F)oc1C (configuration not stated),7.14 (active)
10,CC1CCCC(C)N1/N=C/c1ccccc1OC(F)F (configuration not stated),inactive
11,S=C(NCCC1=CCCCC1)Nc1ccccc1,inactive
12,CN1CCN(C(=O)c2ccccc2NC(=O)COc2ccccc2Cl)CC1,inactive
13,Cc1cc(S(=O)(=O)NC2CCCC2)ccc1-n1cnnn1,inactive
14,O=C(Nc1ccccc1N1CCCC1)c1ccc2ccccc2c1,inactive
15,COc1cc(OC)c(-n2cc(-c3ccc(Cl)cc3)[nH]c2=O)cc1Cl,inactive
16,Clc1ncn(CCOc2ccccc2)c1Cl,inactive
17,Cn1c(=O)[nH]c(=O)c2c1nc(CN1CCN(c3ccccc3F)CC1)n2CCc1ccccc1,inactive
18,CCCCCCCCCCCC(=O)O,inactive
19,Cc1occc1C(=O)Nc1nnc(-c2ccncc2)s1,7.38 (active)
20,COc1ccc(OC)c(Nc2nc3ccccc3n3cnnc23)c1,9.87 (active)
21,CCOc1ccc2nc(N(CCCN(C)C)C(=O)c3ccc(C(=O)c4ccccc4)cc3)sc2c1,inactive
22,CC(C)N1C(=S)SC(C)(C)C1n1oc(=O)n(-c2ccc(Cl)c(Cl)c2)c1=O (configuration not stated),inactive

row,Structure (SMILES),B-score
1,CCOc1ccc2[nH]c(=O)c(CN(CCCO)S(=O)(=O)c3ccc(F)cc3)cc2c1,inactive
2,Cc1oc2cc3oc(=O)ccc3cc2c1C,inactive
3,CCn1cc(C(=O)NCC(=O)NC(C)(C)CO)c(=O)c2cc3c(cc21)OCO3,inactive
4,Cc1ccccc1-c1n[nH]c(=S)n1C,inactive
5,CC1(C)CC(=O)C2=C(C1)N=C1SCCC(=O)N1C2c1ccc(C(F)(F)F)cc1 (configuration not stated),inactive
6,CN(Cc1ccccc1)C(=O)C1CCCN(c2ncnc3c2nc2n3CCCCC2)C1 (configuration not stated),inactive
7,O=S(=O)(Nc1ccc(Oc2ncccn2)c(Cl)c1)c1ccc(F)cc1,inactive
8,Cn1cnnc1Sc1ccc(S(C)(=O)=O)cc1[N+](=O)[O-],12.1 (active)
9,COC(=O)Cc1cc(=O)n(-c2nc3ccccc3s2)[nH]1,7.64 (active)
10,COC(=O)Cn1c(O)c(N=NC(=O)OC)c2ccccc21,7.73 (active)
11,CN(C)c1ccc(Nc2c3c4c(cccc4n(C)c2=O)C(=O)c2ccccc2-3)cc1,inactive
12,O=C(Nc1sc2c(c1C(=O)O)CCC2)c1ccccc1F,inactive
13,CC(=O)Nc1cccc(OCC(=O)/C=C2\N(C)c3ccccc3C2(C)C)c1,6.96 (active)
14,Cc1ccc(Oc2nc3ccccc3n3c(C)nnc23)cc1,inactive
15,COc1cccc(NC(=O)NCCN2CCCCC2)c1,inactive
16,COc1ccccc1CNS(=O)(=O)c1c(C)[nH]c(C)c1C(=O)N1CCCCC1,inactive
17,COc1ccc(C2c3[nH]c4ccccc4c3CCN2CCCn2cccn2)cc1C (configuration not stated),inactive
18,COc1ccc(CN(C)C(=O)Cc2ccsc2)c(OC)c1OC,inactive
19,O=C(NCC(=O)N1CCC2(CC1)NCCc1[nH]cnc12)c1ccc(Br)cc1,inactive
20,CN(C)S(=O)(=O)Oc1ccccc1C(=O)Nc1ccccc1Cl,inactive
21,O=C(NCCCc1ccccc1)C1CCC(CNc2c(N3CCCCC3)c(=O)c2=O)CC1 (configuration not stated),inactive
22,CCOC(=O)Cn1c(O)c(N=NC(=O)CNC(=O)Cc2ccccc2)c2ccccc21,inactive

row,Structure (SMILES),B-score
1,Cc1cccc(Cn2cnc3c(N)c(C)c(C)cc32)c1,9.78 (active)
2,CCOc1cc(C(=O)Nc2ccc(S(=O)(=O)Nc3cnc4ccccc4n3)cc2)cc(OCC)c1OCC,inactive
3,CCC1=C(OC(=O)N(CC)CC)N2C(=O)OC(=NCC3CC3)[C@]2(C)[C@H]2C1=CC[C@H]1C(=O)N(CC(=O)OC)C(=O)[C@H]12,inactive
4,CCOc1ccc(C2=CC(c3ccccc3)n3ncnc3N2)cc1 (configuration not stated),7.44 (active)
5,O=C1NC2(CCCCCC2)C(=O)N1CCS(=O)(=O)Oc1ccccc1,inactive
6,COc1ccc(C(=O)N2CC3(C)CC2CC(C)(C)C3)cc1OC (configuration not stated),inactive
7,CC(C)(C)c1ccc(Oc2ccc(N)cc2)cc1,inactive
8,Cc1ccc(S(=O)(=O)N(C)c2ccc(OCC(=O)OCC(=O)N(CC#N)c3ccccc3)cc2)cc1,inactive
9,Cc1cc(C(=O)N2CCC(C(=O)O)CC2)c(C(F)(F)F)o1,inactive
10,COc1ccc(S(=O)(=O)N2CCCC(C(=O)NCCCn3ccnc3)C2)cc1OC (configuration not stated),inactive
11,O=C(COC(=O)c1ccc(NS(=O)(=O)c2cccs2)cc1O)Nc1ccc(F)cc1,9.09 (active)
12,O=C(ON=C1CCN(S(=O)(=O)c2ccccc2)CC1)c1ccc(Cl)cc1,inactive
13,CCOc1cccc(NC(=O)CC#N)c1,inactive
14,C/C(=N\NC(=O)CC(C)C)c1c(C(F)(F)F)[nH]n(-c2nc3ccccc3s2)c1=O,inactive
15,Cc1ccc(-c2cc(C(=O)N/N=C/C=C/c3ccccc3)n[nH]2)o1,inactive
16,COC(=O)c1ccc(/C=N/NC(=O)C(=O)N2CCCCCC2)cc1,inactive
17,CS(=O)(=O)C1=NN2C(=N)/C(=C\c3ccc(OCCOc4ccccc4)cc3)C(=O)N=C2S1,inactive
18,COc1ccccc1OCCOc1ccc(/C=C2\C(=N)N3N=C(C)SC3=NC2=O)cc1,inactive
19,CC(C)(C)NC(=O)CSc1nnc(NC(=O)CCc2ccccc2)s1,inactive
20,Cc1ccc(C2Nc3cccc4cccc(c34)N2)cc1,inactive
21,O=C(NCc1ccccc1Cl)c1ccc2c(=O)n(CC3CCCO3)c(=S)[nH]c2c1 (configuration not stated),inactive
22,COc1ccccc1-n1nnnc1S(=O)(=O)Cc1ccc(Cl)cc1,inactive

row,Structure (SMILES),B-score
1,COCc1[nH][nH]c(=O)c1C=Nc1ccc(F)cc1F,inactive
2,Cc1ccsc1C1C(C#N)=C(N)OC2=C1C(=O)CC(C)C2 (configuration not stated),inactive
3,COc1ccc(Nc2ncnc3ccc(Br)cc23)c(OC)c1,inactive
4,CCOc1ccc2nc(/N=C/c3nc(-c4ccccc4)oc3O)sc2c1,18.1 (active)
5,Cc1ccc(OC(=O)c2cc3ccccc3o2)cc1,6.5 (active)
6,COc1ccc([N+](=O)[O-])cc1-c1nc2ccccc2nc1-c1ccccc1,inactive
7,CCN(CC(=O)Nc1ccccc1OC)C(=O)Cn1cnc2ccccc2c1=O,inactive
8,Cc1csc(=NC(=O)c2ccccc2)n1CCO,inactive
9,COC(CNC(=O)Cn1ncc2ccsc2c1=O)OC,inactive
10,O=C(Nc1ccc(F)cc1)N1CCN(c2ccc(F)cc2)CC1,inactive
11,O=C(Nc1nnc(-c2ccccc2F)s1)c1ccccc1F,inactive
12,O=C(NNC(=O)c1cc2c(s1)CCCC2)c1ccccc1,6.55 (active)
13,CCc1ccc(N(CC(=O)Nc2sc3c(c2C(=O)OC)CCCC3)S(C)(=O)=O)cc1,8.16 (active)
14,COc1ccc(Cc2nc(-c3ccccn3)no2)cc1OC,8.9 (active)
15,CCS(=O)(=O)C1=NSC2=NC(=O)/C(=C\c3cc(C)n(-c4cccc(OC)c4)c3C)C(=N)N21,10.5 (active)
16,CS(=O)(=O)c1ccc2c(c1)SC1=NC(=O)/C(=C/c3ccco3)C(=N)N12,inactive
17,COc1ccc(C(=O)CN2C(=O)NC3(CCc4ccccc43)C2=O)c(OC)c1 (configuration not stated),inactive
18,CC(=O)N1c2ccc(S(=O)(=O)N3CCCC(C(=O)Nc4cccc(Cl)c4)C3)cc2CC1C (configuration not stated),16.4 (active)
19,COc1ccc(-c2cc(C(=O)Nc3ccccc3O)c3ccccc3n2)cc1,inactive
